# Data taken from PubChem BioAssay (NCATS).
# Values joined by “and” are separate entries in the source; they are usually repeats but may differ in a detail not shown here. Equal values may be shown once. Records with an inconclusive call do not appear. Entries that show only a call come without a potency. Active and inactive are the calls of the source. Unless noted, calls come from the whole dose curve; as a rule, active = well fitted curve in the direction sought with a large enough effect; inconclusive = small, poorly fitted or top-dose-only effect, or another doubt; inactive = no such curve, though single readings can be large; an effect the other way counts as inactive or inconclusive.
# Experiments:
# [1] = Cell Viability - LYMP1-002 - Assay at 40 hr (AID 994); note: nearly all actives have a fitted effect of over 60% in size
# How it was run: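 LYMP1-002 human lymphoblastoid cells (2500/well, complete medium) were treated with compounds for 40 hr at 37 C. Intracellular ATP was measured by CellTiter-Glo luminescence, and AC50 values came from Hill-equation fits of concentration-response data; tetraoctylammonium bromide was the positive control.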
# [2] = qHTS Assay for Identification of Small Molecule Inducers of Hypoxia Response (AID 2120; active = well fitted curve in the direction sought with a large enough effect in the signal ratio, with a control signal flat, not every such curve was filed as active; the % refers to the signal ratio)
# How it was run: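 HRE-bla ME-180 cells in Opti-MEM with 0.5% dialyzed FBS, pre-plated 4-5 h, then compound titration for 17 h at 37 degrees Celsius. CCF4 loaded 2.5 h at room temperature; 460/530 nm ratio gave %Activity and AC50 for induction.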
# [3] = molecular target: Estrogen receptor (Homo sapiens) (UniProt P03372); experiment: qHTS assay for small molecule antagonists of estrogen receptor alpha signaling (AID 588513; active = well fitted curve in the direction sought with a large enough effect in the signal ratio, with a control signal flat, not every such curve was filed as active; the % refers to the signal ratio)
# Estrogen receptor (Homo sapiens), sequence (P03372 whole entry, looked up): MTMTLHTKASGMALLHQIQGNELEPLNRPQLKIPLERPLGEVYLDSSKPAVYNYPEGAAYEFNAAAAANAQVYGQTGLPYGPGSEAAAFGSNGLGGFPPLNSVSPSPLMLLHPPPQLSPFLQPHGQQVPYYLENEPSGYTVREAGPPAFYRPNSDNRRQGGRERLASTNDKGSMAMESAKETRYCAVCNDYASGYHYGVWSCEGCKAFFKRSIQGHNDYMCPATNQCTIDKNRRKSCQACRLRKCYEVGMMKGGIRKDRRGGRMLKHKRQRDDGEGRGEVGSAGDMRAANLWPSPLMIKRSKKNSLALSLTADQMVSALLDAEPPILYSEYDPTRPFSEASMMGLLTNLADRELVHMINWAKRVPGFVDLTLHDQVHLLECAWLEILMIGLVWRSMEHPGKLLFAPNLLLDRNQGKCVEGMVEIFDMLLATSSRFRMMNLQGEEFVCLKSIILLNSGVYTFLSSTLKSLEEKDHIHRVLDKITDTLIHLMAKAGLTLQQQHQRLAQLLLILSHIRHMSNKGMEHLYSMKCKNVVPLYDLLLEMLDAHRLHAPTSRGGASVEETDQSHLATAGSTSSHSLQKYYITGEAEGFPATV
# How it was run: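 Beta-lactamase reporter, antagonist mode, HEK 293 GripTite cells; 0.5nM E2 stimulus, 18 h, 37 C; CCF4 dye 2 h RT; fluorescence. IC50 and efficacy from Hill fits, normalized to E2 and DMSO.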
# [4] = molecular target: Glucocorticoid receptor (Homo sapiens) (UniProt P04150); experiment: qHTS assay for small molecule agonists of glucocorticoid receptor signaling (AID 588532; active = well fitted curve in the direction sought with a large enough effect in the signal ratio, with a control signal flat; the % refers to the signal ratio); conditions: HeLa MMTV-bla, beta-lactamase ratio, agonist, 18 h; stronger effect = higher value; percent of dexamethasone control, DMSO zero
# Glucocorticoid receptor (Homo sapiens), sequence (P04150 whole entry, looked up): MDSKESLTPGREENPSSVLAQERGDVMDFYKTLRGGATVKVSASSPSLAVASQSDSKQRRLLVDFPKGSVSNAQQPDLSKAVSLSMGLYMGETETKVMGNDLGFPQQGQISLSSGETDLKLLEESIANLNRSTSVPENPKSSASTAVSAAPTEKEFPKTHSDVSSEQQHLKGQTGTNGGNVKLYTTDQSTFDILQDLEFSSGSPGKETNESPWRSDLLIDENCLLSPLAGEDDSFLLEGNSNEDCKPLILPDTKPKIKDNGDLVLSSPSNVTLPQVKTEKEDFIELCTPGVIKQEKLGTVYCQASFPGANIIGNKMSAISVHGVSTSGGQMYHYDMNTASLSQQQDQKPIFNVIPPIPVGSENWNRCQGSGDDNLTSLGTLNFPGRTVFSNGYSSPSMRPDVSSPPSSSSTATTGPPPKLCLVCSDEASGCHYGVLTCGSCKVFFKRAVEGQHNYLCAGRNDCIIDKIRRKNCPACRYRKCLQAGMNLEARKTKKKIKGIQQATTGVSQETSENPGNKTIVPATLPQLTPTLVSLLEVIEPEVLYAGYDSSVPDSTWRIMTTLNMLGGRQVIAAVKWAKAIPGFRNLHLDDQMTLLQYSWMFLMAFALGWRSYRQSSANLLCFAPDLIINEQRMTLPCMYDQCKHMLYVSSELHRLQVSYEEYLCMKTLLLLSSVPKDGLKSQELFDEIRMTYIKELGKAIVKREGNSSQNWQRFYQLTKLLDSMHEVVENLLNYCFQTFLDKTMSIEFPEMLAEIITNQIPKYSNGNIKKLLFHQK
# How it was run: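 MMTV-bla HeLa, beta-lactamase reporter; medium with 1% charcoal/dextran-stripped FBS; cpds up to 92 uM, 18 h, 37 C; CCF4 readout 460/530 nm; Hill fit → EC50, efficacy vs 0.1 uM dexamethasone = 100%.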
# [5] = molecular target: Glucocorticoid receptor (Homo sapiens) (UniProt P04150); experiment: qHTS assay for small molecule antagonists of glucocorticoid receptor signaling (AID 588533; active = well fitted inhibition curve with a large enough effect in the signal ratio, with a control signal flat, not every such curve was filed as active; the % refers to the signal ratio;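 note: cells stimulated with 2 nM dexamethasone as agonist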)
# How it was run: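 Antagonist-mode qHTS: compound titrations added to GRE-bla HeLa cells, then dexamethasone 2 nM final; 18 h, 37 C. CCF4 FRET fluorescence normalized to dexamethasone and DMSO; IC50 from Hill fit.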
# [6] = qHTS assay for small molecule antagonists of peroxisome proliferator-activated receptor delta signaling (AID 588535; active = well fitted inhibition curve with a large enough effect in the signal ratio, with a control signal flat, not every such curve was filed as active; the % refers to the signal ratio;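 for max response: cells co-treated with a PPAR-delta agonist as stimulator during compound exposure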); conditions: HEK293T PPARd-UAS-bla, beta-lactamase FRET ratio, 18 h; 460 nm channel
# How it was run: (§1)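 Reporter: UAS-bla under PPAR-delta response element, HEK293T host. Medium: 2% charcoal/dextran FBS. Dosing: titration, 18 hrs, 37 C. Detection: CCF4, 2 hrs RT, 405 ex/460 and 530 em.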
# [7] = molecular target: Peroxisome proliferator-activated receptor delta (Homo sapiens) (UniProt Q03181); experiment: as above
# Peroxisome proliferator-activated receptor delta (Homo sapiens), sequence (Q03181 whole entry, looked up): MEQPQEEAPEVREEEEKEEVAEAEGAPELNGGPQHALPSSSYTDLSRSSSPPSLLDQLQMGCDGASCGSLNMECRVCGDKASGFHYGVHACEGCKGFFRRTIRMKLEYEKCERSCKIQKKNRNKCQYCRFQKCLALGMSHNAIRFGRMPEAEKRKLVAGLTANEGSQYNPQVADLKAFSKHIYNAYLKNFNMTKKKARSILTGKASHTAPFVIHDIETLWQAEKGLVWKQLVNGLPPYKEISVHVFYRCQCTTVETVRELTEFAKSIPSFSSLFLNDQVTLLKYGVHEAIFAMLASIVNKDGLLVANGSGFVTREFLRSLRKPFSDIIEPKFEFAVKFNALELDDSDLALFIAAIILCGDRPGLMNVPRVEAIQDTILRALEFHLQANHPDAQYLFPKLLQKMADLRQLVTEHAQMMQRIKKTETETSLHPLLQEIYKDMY
# How it was run: as §1
# [8] = molecular target: Vitamin D3 receptor (Homo sapiens) (UniProt P11473); experiment: qHTS assay for small molecule antagonists of vitamin D receptor signaling (AID 588541; calls by dose curve;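 note: receptor activated by calcitriol during compound treatment; series mostly up to about 77 µM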)
# Vitamin D3 receptor (Homo sapiens), sequence (P11473 whole entry, looked up): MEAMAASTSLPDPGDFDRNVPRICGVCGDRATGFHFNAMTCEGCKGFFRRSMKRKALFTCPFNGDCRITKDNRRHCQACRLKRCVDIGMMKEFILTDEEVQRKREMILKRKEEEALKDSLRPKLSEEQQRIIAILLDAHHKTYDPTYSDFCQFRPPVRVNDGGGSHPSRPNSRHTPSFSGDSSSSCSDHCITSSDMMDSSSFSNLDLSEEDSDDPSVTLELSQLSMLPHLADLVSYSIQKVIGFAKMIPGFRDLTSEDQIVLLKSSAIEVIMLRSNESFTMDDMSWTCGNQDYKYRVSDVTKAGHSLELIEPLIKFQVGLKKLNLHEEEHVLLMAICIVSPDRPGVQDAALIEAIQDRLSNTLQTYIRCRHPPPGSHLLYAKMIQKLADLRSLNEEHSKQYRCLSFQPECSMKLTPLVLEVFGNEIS
# How it was run: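 VDR-UAS-bla HEK293T cells (2000/well, 2% charcoal-stripped FBS) were treated with titrated compounds plus 1-alpha,25-dihydroxyvitamin D3 (50 nM or 3 nM final) for 16 h at 37 C. CCF4 beta-lactamase fluorescence was read; Hill fits gave IC50.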
# [9] = molecular target: Vitamin D3 receptor (Homo sapiens) (UniProt P11473); experiment: qHTS assay for small molecule agonists of vitamin D receptor signaling (AID 588543; calls by dose curve)
# How it was run: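 β-lactamase reporter, VDR-UAS-bla HEK293T, agonist mode. Cells plated 5 h at 37 °C, compound titration 16 h at 37 °C, CCF4 dye 2 h RT, ratio 460/530 nm. Hill fit → EC50, efficacy vs 50 nM 1α,25-(OH)2D3.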
# [10] = qHTS assay for small molecule agonists of retinoid X receptor alpha signaling (AID 588544; calls by dose curve); conditions: HEK293T RXRa-UAS-bla, beta-lactamase reporter, 18 h; 530 nm emission
# [11] = molecular target: Retinoic acid receptor RXR-alpha (Homo sapiens) (UniProt P19793); experiment: as above
# Retinoic acid receptor RXR-alpha (Homo sapiens), sequence (P19793 whole entry, looked up): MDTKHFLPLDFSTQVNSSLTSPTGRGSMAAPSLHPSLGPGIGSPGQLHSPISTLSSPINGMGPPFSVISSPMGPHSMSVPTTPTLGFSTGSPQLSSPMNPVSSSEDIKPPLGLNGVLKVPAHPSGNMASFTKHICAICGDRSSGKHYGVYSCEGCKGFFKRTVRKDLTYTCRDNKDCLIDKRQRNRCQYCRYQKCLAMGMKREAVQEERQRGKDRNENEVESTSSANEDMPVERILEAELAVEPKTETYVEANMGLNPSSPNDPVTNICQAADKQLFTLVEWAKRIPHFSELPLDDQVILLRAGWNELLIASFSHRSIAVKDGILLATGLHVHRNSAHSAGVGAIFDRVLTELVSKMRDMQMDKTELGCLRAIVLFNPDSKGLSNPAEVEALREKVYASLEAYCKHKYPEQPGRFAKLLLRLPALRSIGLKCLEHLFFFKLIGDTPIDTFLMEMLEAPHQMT
# [12] = qHTS assay for small molecule antagonists of retinoid X receptor alpha signaling (AID 588546; active = well fitted inhibition curve with a large enough effect in the signal ratio, with a control signal flat, not every such curve was filed as active; the % refers to the signal ratio;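 note: cells stimulated with 9-cis-retinoic acid as agonist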); conditions: HEK293T RXRa-UAS-bla, beta-lactamase ratio, antagonist mode; measured here: W530 green channel, cytotoxicity proxy
# How it was run: (§2)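 Beta-lactamase reporter inhibition, read as CCF4 fluorescence ratio (ex 405, em 460/530 nm) after 2 h at RT. HEK293T UAS-bla cells, 2500/well, were stimulated with 9-cis-RA at 500 or 100 nM final alongside test compound for 18 h at 37 C.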
# [13] = molecular target: Retinoic acid receptor RXR-alpha (Homo sapiens) (UniProt P19793); experiment: as above; conditions: HEK293T RXRa-UAS-bla, beta-lactamase ratio, antagonist mode
# How it was run: as §2
# [14] = molecular target: Thyroid hormone receptor beta (Homo sapiens) (UniProt P10828); experiment: qHTS assay for small molecule antagonists of thyroid hormone receptor beta signaling (AID 588547; active = well fitted inhibition curve with a large enough effect in the signal ratio, with a control signal flat, not every such curve was filed as active; the % refers to the signal ratio;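 note: cells stimulated with 0.4 nM T3 agonist during compound exposure; series mostly up to about 77 µM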); conditions: TR-UAS-bla HEK293, beta-lactamase ratio, antagonist mode, 18 h
# Thyroid hormone receptor beta (Homo sapiens), sequence (P10828 whole entry, looked up): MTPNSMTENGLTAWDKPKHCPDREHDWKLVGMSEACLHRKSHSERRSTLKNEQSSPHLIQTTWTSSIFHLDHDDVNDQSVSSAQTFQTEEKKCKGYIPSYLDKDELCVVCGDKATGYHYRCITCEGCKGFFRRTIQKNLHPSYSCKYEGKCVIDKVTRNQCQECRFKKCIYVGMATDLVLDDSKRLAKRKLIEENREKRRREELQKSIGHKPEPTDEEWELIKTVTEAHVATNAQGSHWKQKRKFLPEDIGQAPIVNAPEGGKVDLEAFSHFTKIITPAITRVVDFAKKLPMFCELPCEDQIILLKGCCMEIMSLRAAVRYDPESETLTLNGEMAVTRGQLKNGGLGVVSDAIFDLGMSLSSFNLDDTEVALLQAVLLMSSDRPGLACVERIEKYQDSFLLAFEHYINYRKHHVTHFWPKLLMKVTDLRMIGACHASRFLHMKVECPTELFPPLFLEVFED
# How it was run: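 TR-UAS-bla GripTite HEK293 cells in 2% charcoal/dextran FBS medium were preincubated 4 h at 37 C, given compound (0.59 nM to 92 uM) plus 0.4 nM T3 (final) for 18 h, then CCF4 for 2 h at RT; Hill fit gave IC50.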
# [15] = molecular target: Voltage-gated inwardly rectifying potassium channel KCNH2 (Homo sapiens) (UniProt Q12809); experiment: qHTS Assay for Small Molecule Inhibitors of the Human hERG Channel Activity (AID 588834);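 note: top concentration of the series differs between compounds; lower thallium flux fluorescence means stronger hERG block; nearly all actives have a fitted effect of over 50% in size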
# Voltage-gated inwardly rectifying potassium channel KCNH2 (Homo sapiens), sequence (Q12809 whole entry, looked up): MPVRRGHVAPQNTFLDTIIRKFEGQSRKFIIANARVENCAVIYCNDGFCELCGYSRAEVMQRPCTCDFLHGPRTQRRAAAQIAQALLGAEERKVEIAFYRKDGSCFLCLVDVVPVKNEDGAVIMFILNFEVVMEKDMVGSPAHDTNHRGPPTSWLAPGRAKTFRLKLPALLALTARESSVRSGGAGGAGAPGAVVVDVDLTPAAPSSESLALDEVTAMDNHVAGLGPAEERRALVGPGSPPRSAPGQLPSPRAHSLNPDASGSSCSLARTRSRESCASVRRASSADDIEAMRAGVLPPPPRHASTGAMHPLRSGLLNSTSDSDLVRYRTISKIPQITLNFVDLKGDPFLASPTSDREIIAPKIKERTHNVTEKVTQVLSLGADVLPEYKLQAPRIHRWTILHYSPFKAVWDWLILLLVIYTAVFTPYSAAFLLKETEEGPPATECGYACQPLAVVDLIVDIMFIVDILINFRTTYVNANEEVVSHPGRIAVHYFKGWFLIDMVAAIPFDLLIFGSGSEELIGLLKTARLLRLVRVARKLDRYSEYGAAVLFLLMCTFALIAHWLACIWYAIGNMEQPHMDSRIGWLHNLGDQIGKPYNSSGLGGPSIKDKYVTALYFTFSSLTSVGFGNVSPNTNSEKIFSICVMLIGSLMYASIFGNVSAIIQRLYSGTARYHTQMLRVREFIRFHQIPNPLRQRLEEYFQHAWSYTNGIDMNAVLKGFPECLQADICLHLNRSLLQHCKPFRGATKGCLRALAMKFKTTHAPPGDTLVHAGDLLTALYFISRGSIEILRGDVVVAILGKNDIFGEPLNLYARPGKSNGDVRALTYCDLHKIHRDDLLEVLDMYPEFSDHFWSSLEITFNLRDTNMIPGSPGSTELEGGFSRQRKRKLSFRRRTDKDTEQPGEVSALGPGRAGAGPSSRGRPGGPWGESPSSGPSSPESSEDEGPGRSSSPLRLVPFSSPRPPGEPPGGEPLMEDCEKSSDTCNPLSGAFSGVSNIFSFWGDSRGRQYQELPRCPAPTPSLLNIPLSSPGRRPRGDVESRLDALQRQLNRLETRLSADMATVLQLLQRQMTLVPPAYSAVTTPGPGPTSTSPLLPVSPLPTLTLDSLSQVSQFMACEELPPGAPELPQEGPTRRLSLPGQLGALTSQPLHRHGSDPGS
# How it was run: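 Concentration-response qHTS measuring drop in thallium-sensitive dye signal. U2OS cells carrying BacMam hERG; compound exposure ~10 min, then stimulation buffer and 2 min read at 1 sec intervals.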
# [16] = qHTS assay for small molecule agonists of the antioxidant response element (ARE) signaling pathway (AID 651741; active = well fitted activation curve with a large enough effect in the signal ratio; the % refers to the signal ratio)
# How it was run: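 Compounds in DMSO are pinned onto HepG2 ARE-bla cells (2,000/well) that were preincubated 5 h; plates stay 16 h at 37 C, then beta-lactamase activity is detected with LiveBLAzer B/G substrate by fluorescence.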
# [17] = qHTS assay for small molecule activators of the p53 signaling pathway (AID 651743; active = well fitted activation curve with a large enough effect in the signal ratio, not every such curve was filed as active; the % refers to the signal ratio; note: series mostly up to about 92 µM); conditions: HCT-116 p53RE-bla, beta-lactamase FRET ratio, 16 h; activation: stronger effect = higher value
# How it was run: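 Cell-based beta-lactamase reporter (p53 response elements, HCT-116 background). After a 5-hour preincubation, cells received compound for 16 hours at 37 C; substrate development ran 2 hours at room temperature.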
# [18] = qHTS assay for small molecule activators of the nuclear factor-kappa B (NF-kB) signaling pathway (AID 651749; active = well fitted activation curve with a large enough effect in the signal ratio; the % refers to the signal ratio; note: series mostly up to about 77 µM); conditions: NF-kB-bla ME-180 cells, beta-lactamase FRET ratio, 16 h; stronger effect = higher value
# How it was run: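 Screening used 2,000 ME-180 reporter cells per well exposed to pinned compound (23 nL) or DMSO; after 16 hr at 37C, beta-lactamase expression under NF-kB control was assessed through FRET.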
# [19] = qHTS assay for small molecule disruptors of the mitochondrial membrane potential - 1 hr assay (AID 651754; calls by dose curve; note: nearly all actives have a fitted effect of over 35% in size)
# How it was run: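 HepG2 cells, attached overnight, were exposed to compound for 1 hr at 37C, then stained 30 min with a potentiometric dye. Ratio of red aggregate (590nm) to green monomer (535nm) fluorescence reports membrane potential; collapse shifts signal toward green.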
# [20] = qHTS assay for small molecule disruptors of the mitochondrial membrane potential - 5 hr assay (AID 651755; calls by dose curve; note: nearly all actives have a fitted effect of over 40% in size)
# How it was run: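 HepG2 cells, attached overnight at 37C, were exposed to compound or DMSO for 5 hr at 37C, 5% CO2. Mito-MPS dye was then added for 30 min, and fluorescence read at 490/535 nm (monomers) and 540/590 nm (aggregates).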
# [21] = molecular target: Tumor necrosis factor (Homo sapiens) (UniProt P01375); experiment: qHTS assay to identify small molecules that stimulate Tumor Necrosis Factor-alpha (TNF-alpha) secretion (AID 651757; active = well fitted curve in the direction sought with a large enough effect in the signal ratio; the % refers to the signal ratio)
# Tumor necrosis factor (Homo sapiens), sequence (P01375 whole entry, looked up): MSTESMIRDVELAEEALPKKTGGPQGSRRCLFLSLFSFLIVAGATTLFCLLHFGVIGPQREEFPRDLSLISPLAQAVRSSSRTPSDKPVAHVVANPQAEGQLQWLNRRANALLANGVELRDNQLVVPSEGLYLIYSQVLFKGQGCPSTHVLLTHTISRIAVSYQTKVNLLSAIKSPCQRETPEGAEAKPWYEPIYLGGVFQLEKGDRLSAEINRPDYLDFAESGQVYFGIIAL
# How it was run: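 THP-1 cells (3000/well) exposed to compounds 17 hrs at 37 C. Secreted TNF-alpha detected by HTRF with cryptate- and XL665-labeled anti-TNF-alpha antibodies after 3 hr at room temperature.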
# [22] = qHTS assay for environmental chemicals that activate the Aryl hydrocarbon Receptor (AhR) signaling pathway (AID 651777); conditions: 1A2-DRE human hepatoma cells, luciferase, 24 h; activation: stronger effect = higher value; note: nearly all actives have a fitted effect of over 15% in size
# How it was run: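 Following a 24 hr incubation with test chemicals at 37 C and 5% CO2, 1A2-DRE human hepatoma cells received One-Glo reagent; after 30 min at room temperature, luciferase output reflected CYP1A2 induction via AhR.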
# [23] = qHTS assay for small molecule agonists of the antioxidant response element (ARE) signaling pathway measured by Nrf2-dependant transcriptional activity (AID 720636; active = well fitted curve in the direction sought with a large enough effect in the repeat runs; an effect the other way counts as inactive or inconclusive;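 note: HepG2 cells with an ARE-driven luciferase reporter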)
# How it was run: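 ONE-Glo luminescence, read 30 min after reagent addition at room temperature, reflected ARE reporter activity in HepG2 cells that had been incubated with compound for 16 hr at 37 C in 1% dialyzed FBS.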
# [24] = qHTS assay for small molecule antagonists of the retinoid-related orphan receptor gamma (ROR-gamma) signaling pathway - cell viability counter screen (AID 720652; active = well fitted curve in the direction sought with a large enough effect in the repeat runs; an effect the other way counts as inactive or inconclusive;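 note: CHO reporter cells with doxycycline-induced ROR-gamma expression; series mostly up to about 92 µM; compound exposure lasted 16 hr before ATP read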)
# How it was run: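 CHO cells carrying TET-inducible ROR and RORE-luciferase reporter, plated 5 hr, then dosed with compound plus doxycycline. After 16 hr at 37 C, viability read as intracellular ATP by CellTiter-Glo luminescence.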
# [25] = qHTS assay for small molecule agonists of the antioxidant response element (ARE) signaling pathway measured by Nrf2-dependant transcriptional activity - cell viability counter screen (AID 720653; active = well fitted curve in the direction sought with a large enough effect in the repeat runs; an effect the other way counts as inactive or inconclusive); conditions: ARE-bla HepG2 viability, CellTiter-Glo ATP luminescence, 16 h; max response: stronger effect = lower value
# How it was run: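 ARE-bla HepG2 cells (2,000/well) rested 5 hrs at 37C/5% CO2, then exposed to compounds in DMSO for 16 hrs. Viability was read in the same wells as intracellular ATP by luminescence, 30 min at room temperature after reagent addition.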
# [26] = qHTS assay for cell viability of HEK293 cells (AID 743288); conditions: ATP luminescence (CellTiter-Glo), 18 h; max response: stronger effect = lower value; note: nearly all actives have a fitted effect of over 50% in size
# How it was run: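 Environmental chemicals tested in qHTS format against parental HEK293 cells; 18 h treatment, 37 C; read-out ATP luminescence (CellTiter-Glo), 30 min RT development.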
# [27] = qHTS assay for cell viability of the p53RE-bla HCT-116 cell line (AID 743292); note: nearly all actives have a fitted effect of over 55% in size
# How it was run: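 After plating at 4,000 cells per well and a 5 h rest at 37 C, HCT-116 cells carrying p53RE-bla received test chemicals in DMSO. Sixteen hours later at 37 C, CellTiter-Glo was added and luminescence recorded following 30 min at room temperature.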
# [28] = NCATS anti-infectives library activity on HEK293 viability as a counter-qHTS vs the C. elegans viability qHTS (AID 1745854);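 note: HEK293 cells exposed to compounds for 24 hr before the viability read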
# How it was run: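 HEK293 cells (1,500/well) exposed 24 hr at 37C to 1:5 titrations, up to 41.7 uM final; counter-screen to a C. elegans viability qHTS. Viability by CellTiter-Glo luminescence after 10 min at room temperature; digitonin as control.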
# [29] = molecular target: Nuclear receptor subfamily 1 group I member 2 (Rattus norvegicus) (UniProt Q9R1A7); experiment: qHTS assay for small molecule activators of the rat pregnane X receptor (rPXR) signaling pathway (AID 651751; call rule not given here); conditions: rPXR reporter cells, luciferase (One-Glo), 24 h
# Nuclear receptor subfamily 1 group I member 2 (Rattus norvegicus), sequence (Q9R1A7 whole entry, looked up): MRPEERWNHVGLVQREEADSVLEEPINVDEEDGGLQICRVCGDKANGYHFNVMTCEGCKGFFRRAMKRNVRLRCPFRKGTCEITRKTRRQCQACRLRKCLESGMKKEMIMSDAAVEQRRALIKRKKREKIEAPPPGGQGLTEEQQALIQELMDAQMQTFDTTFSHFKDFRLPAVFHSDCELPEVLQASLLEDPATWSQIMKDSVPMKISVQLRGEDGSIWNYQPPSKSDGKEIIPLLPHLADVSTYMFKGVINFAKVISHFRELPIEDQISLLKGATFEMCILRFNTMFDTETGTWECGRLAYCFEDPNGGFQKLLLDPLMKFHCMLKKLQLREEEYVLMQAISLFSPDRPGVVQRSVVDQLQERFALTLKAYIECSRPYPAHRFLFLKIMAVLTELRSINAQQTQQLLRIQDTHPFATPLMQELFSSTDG
# [30] = qHTS assay for small molecule activators of the human pregnane X receptor (PXR) signaling pathway (AID 720659; call rule not given here)
compound,measurement,setting,value
CC12CCC(CC1=O)C2(C)C (stereo not given),Potency,[1],inactive
same,outcome,[2],inactive
same,Potency,[3],inactive
same,activation,[4],-1.08% (inactive) and -9.03% (inactive)
same,Potency,[5],inactive
same,max response,[6],-33.5% and 11.1%
same,Potency,[7],inactive
same,outcome,[8],inactive
same,outcome,[9],inactive
same,max response,[10],0.96% and -15.4%
same,outcome,[11],inactive
same,max response,[12],-5.66% and -6.43%
same,max response,[13],4.29% (inactive) and -7.42% (inactive)
same,activity change % (negative = inhibition),[14],8% (inactive) and 6.78% (inactive)
same,Potency,[15],inactive
same,Potency,[16],inactive
same,activation,[17],-2.06% (inactive) and 2.14% (inactive)
same,activation,[18],-0.0521% (inactive) and -0.265% (inactive)
same,Potency,[19],inactive
same,Potency,[20],inactive
same,outcome,[21],inactive
same,activation,[22],-0.66% (inactive) and 0.506% (inactive)
same,Potency,[23],inactive
same,Potency,[24],inactive
same,max response,[25],-1.85% (inactive) and 2.1% (inactive)
same,max response,[26],-2.81% (inactive) and -7.37% (inactive)
same,Potency,[27],inactive
same,Potency,[28],inactive
same,max response,[29],4.6% (inactive) and -1.11% (inactive)
same,outcome,[30],inactive
